Screening results deposited in PubChem BioAssay by National Center for Advancing Translational Sciences (NCATS).
Only some compounds are listed: those with a hit (about 18% of all), similar ones and a draw of the others.
Six1-Eya2 inh = inhibitors of human Six1/Eya2 interaction | AlphaScreen GST-Six1/His-Eya2 binding, biochemical; hits give low values | activity change, % (no concentration beside the values) | 360,000 compounds, 0.56% hits | AID 651725; in the data active = activity change below about -65%; inconclusive = mostly about -30% to -63%
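AlphaScreen with GST-Six1 and His-Eya2 (5X mix: 250 nM and 500 nM), glutathione donor and nickel acceptor beads; buffer 50 mM Tris pH 8.0, 300 mM NaCl, 1 mM TCEP; 1 h at 37 C in the dark.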
TDP1 inh = TDP1 (human) enzyme inhibition; Potency, µM (titrated, usually from 130 µM), usual class: inhibitors; recombinant TDP1, AlphaScreen DNA substrate cleavage; 350,000 compounds, 0.28% hits; AID 485290; Q9NUW8; note: nearly all actives have a fitted effect of over 40% in size
Target sequence (Q9NUW8 whole entry, looked up): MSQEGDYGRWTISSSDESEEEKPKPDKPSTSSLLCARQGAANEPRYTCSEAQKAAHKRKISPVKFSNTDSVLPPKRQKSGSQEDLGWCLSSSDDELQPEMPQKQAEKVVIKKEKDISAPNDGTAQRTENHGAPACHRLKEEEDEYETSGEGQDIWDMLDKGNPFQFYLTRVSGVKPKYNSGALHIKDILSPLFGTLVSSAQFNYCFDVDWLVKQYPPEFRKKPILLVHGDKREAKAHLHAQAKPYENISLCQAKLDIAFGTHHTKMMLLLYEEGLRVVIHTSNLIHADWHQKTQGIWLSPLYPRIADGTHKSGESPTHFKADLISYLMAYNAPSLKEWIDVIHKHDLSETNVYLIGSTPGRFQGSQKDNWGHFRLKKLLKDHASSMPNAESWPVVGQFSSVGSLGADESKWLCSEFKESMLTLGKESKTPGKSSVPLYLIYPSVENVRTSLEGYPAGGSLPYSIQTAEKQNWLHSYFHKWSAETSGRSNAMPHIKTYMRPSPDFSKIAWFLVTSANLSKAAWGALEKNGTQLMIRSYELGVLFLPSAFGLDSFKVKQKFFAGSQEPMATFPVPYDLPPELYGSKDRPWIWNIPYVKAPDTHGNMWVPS
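Compounds were preincubated with Tdp1 (1 nM final) for 15 min at room temperature before substrate (15 nM final) started a 5 min reaction; beads (10 ug/ml final) were then added for 10 min before AlphaScreen detection.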
DT40 TDP1 no CPT = qHTS for Inhibitors of human tyrosyl-DNA phosphodiesterase 1 (TDP1): qHTS in cells in absence of CPT; 420,000 compounds, 15% hits; Potency, µM (top dose mostly 46.2 µM), usual class: inhibitors; DT40 Tdp1-/- hTDP1 cells, no CPT, ATP luminescence, 48 h; AID 686978, 2013; note: nearly all actives have a fitted effect of over 55% in size
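Stably hTDP1-transfected Tdp1-null chicken DT40 cells were treated with library compounds minus camptothecin and grown for at least 48 hr at 37 °C, after which cellular ATP was quantified by luminescence.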
TDP1 cell CPT = DT40-hTDP1 cell growth loss with CPT; 420,000 compounds, 12% hits; chicken DT40 Tdp1-/-;hTDP1 cells + 20 nM CPT, ATP luminescence, 48 h; Potency, µM (series often up to 46.2 µM), usual class: inhibitors; AID 686979; note: nearly all actives have a fitted effect of over 55% in size
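Chicken DT40 Tdp1-/- cells complemented with human TDP1, 400 cells/well, exposed to compounds plus 20 nM camptothecin for at least 48 h at 37 C; viability read as ATP content by CellTiter-Glo luminescence.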
IL-1B inflam inh = inhibitors of inflammasome signaling (IL-1 beta secretion); THP-1 LPS/ATP IL-1B secretion, AlphaLISA, 16 h; hits give low values; activity change, % at 57.5 µM; 360,000 compounds, 4.7% hits; in the data active = activity change below about -50%; inconclusive = mostly about -30% to -49%
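THP-1 cells pretreated 1 hr with compounds (up to 57.5 uM final), then stimulated with LPS (250 ng/mL final) plus ATP (1.25 mM final); secreted IL-1B measured by AlphaLISA after 16 hr, decreased signal indicating inhibition.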
CtBP-E1A inh = CtBP/E1A binding inhibition; AlphaScreen GST-E1A/His-CtBP binding, 1536-well; hits give low values; activity change, % (concentration not given with the values); 340,000 compounds, 0.49% hits; AID 651724; in the data active = activity change below about -65%; inconclusive = mostly about -30% to -63%
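Steps: dispense buffer (Tris pH 8.0, NaCl 300 mM, TCEP 1 mM, BSA, Tween 20); add 5X protein mix (GST-E1A, His-CtBP, 125 nM each); pin 23 nL compound; 2 h at 37 °C, dark; add 5X beads (50 ug/mL); 1 h; read.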
Of the large screens only hits and unclear results are named; the others gave an inactive call. Unless noted, calls come from the whole dose curve; as a rule, active = well fitted curve in the direction sought with a large enough effect; inconclusive = small, poorly fitted or top-dose-only effect, or another doubt; inactive = no such curve, though single readings can be large; an effect the other way counts as inactive or inconclusive.

Cc1ccc(N2CCN(c3ccc(NCc4nc5ccccc5n4C)cc3)CC2)cc1	DT40 TDP1 no CPT 16.4µM, TDP1 cell CPT inconclusive, CtBP-E1A inh inconclusive
CCOC(OCC)c1nc(N)[nH]c(=O)c1CCCCc1ccccc1	DT40 TDP1 no CPT 16µM, TDP1 cell CPT 23µM (no result: TDP1 inh)
CCCCn1nnnc1C(c1cc2ccccc2o1)N1CCN(C/C=C/c2ccccc2)CC1 (stereo not drawn)	DT40 TDP1 no CPT 16.4µM, TDP1 cell CPT 20.6µM (no result: TDP1 inh)
O=C(NCC(c1ccco1)N1CCc2ccccc21)c1cccc([N+](=O)[O-])c1 (stereo not drawn)	DT40 TDP1 no CPT 21µM, TDP1 cell CPT 16µM (no result: TDP1 inh)
CCC(C)(C(=O)NC1CCCCC1)N(Cc1ccco1)C(=O)Cc1cccs1 (stereo not drawn)	DT40 TDP1 no CPT inconclusive, TDP1 cell CPT inconclusive
S=C(Nc1ccccc1Cl)N1CCCC(c2ccccc2)=N1	DT40 TDP1 no CPT 29.1µM, TDP1 cell CPT inconclusive (no result: IL-1B inflam inh)
[O-]/C(=C(\C(=S)NCc1ccc2c(c1)OCO2)[n+]1ccccc1)c1ccc(Cl)s1	DT40 TDP1 no CPT inconclusive, TDP1 cell CPT inconclusive
CCOC(=O)c1cnc2c(OC)cccc2c1NCc1cccnc1	none
O=C(N/N=C/c1ccco1)c1[nH]ncc1Br	none (no result: Six1-Eya2 inh, DT40 TDP1 no CPT, TDP1 cell CPT, IL-1B inflam inh, CtBP-E1A inh)
CCC1Oc2ccccc2N(CC(=O)NCCC2=CCCCC2)C1=O (stereo not drawn)	DT40 TDP1 no CPT 26µM, TDP1 cell CPT 16µM
CCCC(c1nnnn1Cc1ccc(F)cc1)N1CCN(C)CC1 (stereo not drawn)	none
COc1cc2c(cc1OC)C(c1cccc(F)c1)CC(=O)N2 (stereo not drawn)	DT40 TDP1 no CPT inconclusive (no result: TDP1 inh)
O=C(NCc1ccc2c(c1)OCO2)C1CCCN(S(=O)(=O)c2cccc3cccnc23)C1 (stereo not drawn)	DT40 TDP1 no CPT 16µM, TDP1 cell CPT inconclusive
CNc1nc(NCC2CCCCC2)c2sccc2n1	DT40 TDP1 no CPT 13µM, TDP1 cell CPT 13µM (no result: TDP1 inh)
COc1ccccc1OCCn1c(NC(=O)c2ccccc2Cl)nc2ccccc21	DT40 TDP1 no CPT 16µM, TDP1 cell CPT 23µM (no result: Six1-Eya2 inh, IL-1B inflam inh, CtBP-E1A inh)
CCOc1ccc2nc(SCC(=O)NC(=O)NCc3ccco3)sc2c1	DT40 TDP1 no CPT 26µM, TDP1 cell CPT inconclusive
COc1ccc(OC)c(CNC(=O)C2CCN(S(=O)(=O)c3cn(C)cn3)CC2)c1	none (no result: Six1-Eya2 inh, IL-1B inflam inh, CtBP-E1A inh)
O=C(N/N=C\c1ccc(Cl)s1)C1COc2ccccc2O1 (stereo not drawn)	DT40 TDP1 no CPT 9.2µM, TDP1 cell CPT inconclusive (no result: TDP1 inh)
CNc1nc(NCc2ccc(N(C)C)cc2)c2sccc2n1	Six1-Eya2 inh -66.9, DT40 TDP1 no CPT 16.4µM, TDP1 cell CPT 18.4µM, CtBP-E1A inh inconclusive (no result: TDP1 inh)
CC1Cc2[nH]c(=S)[nH]c(=O)c2C(c2ccc(C(C)C)cc2)O1 (stereo not drawn)	none (no result: TDP1 inh)
COc1cc(CNC2CCCc3ccccc32)cc(OC)c1OC (stereo not drawn)	DT40 TDP1 no CPT 21µM, TDP1 cell CPT inconclusive
Cc1ccccc1/C=N/Nc1ccnc2cc(Cl)ccc12	DT40 TDP1 no CPT inconclusive, TDP1 cell CPT 10.3µM, IL-1B inflam inh -102.9
Cc1ccc(OCC(=O)Nc2nc(-c3ccc(Br)cc3)ns2)cc1	DT40 TDP1 no CPT inconclusive (no result: Six1-Eya2 inh, IL-1B inflam inh, CtBP-E1A inh)
O=C(CC1C(=O)NCCN1Cc1ccccc1C(F)(F)F)NC1CCC1 (stereo not drawn)	DT40 TDP1 no CPT inconclusive
O=C(NCc1ccccc1)c1cc(C2CCCN(S(=O)(=O)c3cccc4cccnc34)C2)on1 (stereo not drawn)	DT40 TDP1 no CPT inconclusive, TDP1 cell CPT inconclusive (no result: TDP1 inh)
Cc1ccccc1-n1c(SCC(=O)NCC2CCCO2)nnc1-c1ccncc1 (stereo not drawn)	none
COc1ccc(-c2csc3ncnc(NCCO)c23)cc1	DT40 TDP1 no CPT inconclusive, TDP1 cell CPT inconclusive, IL-1B inflam inh -81.5 (no result: TDP1 inh)
Cc1ccc(-c2noc(N=O)c2NO)cc1	DT40 TDP1 no CPT 23µM, TDP1 cell CPT 21µM, IL-1B inflam inh -96 (no result: TDP1 inh)
COc1ccc(-c2cn3cccnc3n2)cc1NC(=O)c1ccc(Br)o1	TDP1 inh 50µM, DT40 TDP1 no CPT inconclusive, TDP1 cell CPT 16µM, IL-1B inflam inh -54
